In PubChem BioAssay (EPA / NIEHS):
Inconclusive results are not listed. Calls of active or inactive are those of the source. The calls were made as follows, unless noted: active = hit-call score of the fitted dose curve at least 0.9, where 1 is the maximum; inconclusive = response in the unintended direction; inactive = score below 0.9.

How the values were obtained:
[1] = target: Retinoic acid receptor alpha (Homo sapiens) (UniProt P10276); assay: ATG_DR5_RAR_CIS: Attagene CIS-FACTORIAL HepG2 Assay for human Retinoic Acid Receptor Alpha (RARE), DR5 submotif (AID 2282934; active = hit-call score of the fitted dose curve at least 0.9, where 1 is the maximum; inactive = score below 0.9); details: HepG2 Attagene cis-factorial RARE DR5 reporter, mRNA; actives raise or lower the signal
Method in brief: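 HepG2, transient cis-reporter transfection, 24 h exposure. mRNA readout: RT-PCR, FAM label, HpaI cut, capillary electrophoresis. DMSO baseline, gain/loss fitting.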

[2] = target: Bile acid receptor (Homo sapiens) (UniProt Q96RI1); assay: ATG_IR1_CIS: Attagene CIS-FACTORIAL HepG2 Assay for human Nuclear Receptor Subfamily 1 Group H Member 4 (NR1H4), IR1 submotif (AID 2282946; active = hit-call score of the fitted dose curve at least 0.9, where 1 is the maximum; inactive = score below 0.9); details: IR1 reporter transcription, actives raise or lower the signal
Method in brief: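 Cells (human HepG2) carry transiently transfected cis-promoter reporter transcription units. Compounds are incubated 24 h, total RNA is reverse-transcribed and amplified, and labelled fragments are resolved by capillary electrophoresis. Curves use DMSO as baseline.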

[3] = target: Glucocorticoid receptor (Homo sapiens) (UniProt P04150); assay: ATG_GR_TRANS: Attagene TRANS-FACTORIAL HepG2 Assay for human Glucocorticoid Receptor (GR) (AID 2282978); details: HepG2 Attagene TRANS GR reporter, mRNA transcription;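 also: activators score as hits since higher reporter transcript over DMSO is fitted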
Method in brief: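 Fluorescent capillary-electrophoresis quantitation of reporter mRNA is the readout, taken 24 h after dosing human HepG2 cells carrying transiently transfected GAL4-UAS reporter units activated by chimeric NR-GAL4 fusions; activity scored as induction over DMSO.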

[4] = target: Oxysterols receptor LXR-beta (Homo sapiens) (UniProt P55055); assay: ATG_LXRb_TRANS: Attagene TRANS-FACTORIAL HepG2 Assay for human Liver X Receptor beta (LXRb) (AID 2282981); details: HepG2 Attagene TRANS GAL4-LXRb reporter, mRNA
Method in brief: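 Transient transfection HepG2 (multiplexed RTUs, GAL4-UAS); NR-Gal4 chimera; 24 h exposure; RNA → RT-PCR → 6-FAM primer extension → HpaI → CE; increase vs DMSO.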

[5] = target: human Peroxisome Proliferator-activated Receptor alpha (PPARa), PPARA (gene 5465) (UniProt Q07869); assay: ATG_PPARa_TRANS: Attagene TRANS-FACTORIAL HepG2 Assay for human Peroxisome Proliferator-activated Receptor alpha (PPARa) (AID 2283001)
Method in brief: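 Read-out is fluorescence of reporter cDNA fragments resolved by capillary electrophoresis after RT-PCR. Human HepG2 liver cells carried transfected PPARa-Gal4 chimera and GAL4-UAS reporter units, treated 24 h; activity scored as increase over DMSO.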

[6] = target: Nuclear receptor subfamily 1 group I member 3 (Homo sapiens) (UniProt Q14994); assay: ATG_CAR_TRANS: Attagene TRANS-FACTORIAL HepG2 Assay for human Constitutive Androstane Receptor (CAR) (AID 2282969); details: HepG2 Attagene TRANS-FACTORIAL CAR reporter;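 also: activators raise reporter mRNA above DMSO so AC50 marks induction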
Method in brief: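 Readout is reporter mRNA induction, quantified by fluorescent primer extension and capillary electrophoresis after RT-PCR. Cells were HepG2 transiently carrying chimeric NR-Gal4 constructs with GAL4-UAS reporters, treated for 24 h; activity scored upward from DMSO.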

[7] = ATG_GAL4_TRANS: Attagene TRANS-FACTORIAL HepG2 Assay for GAL4 (Internal Marker) (AID 2282976); details: HepG2 Attagene TRANS GAL4 internal marker reporter
Method in brief: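 Liver HepG2 line bearing multiplexed GAL4-UAS reporter constructs; 24 h chemical treatment. Transcripts were quantified as fluorescent fragments on capillary electrophoresis after RT-PCR and HpaI cut, with activity fitted upward from DMSO.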

[8] = target: Oxysterols receptor LXR-alpha (Homo sapiens) (UniProt Q13133); assay: ATG_LXRa_TRANS: Attagene TRANS-FACTORIAL HepG2 Assay for human Liver X Receptor alpha (LXRa) (AID 2282980); details: HepG2 Attagene TRANS reporter, LXRa transactivation
Method in brief: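 In this multiplexed TRANS system, compounds act on HepG2 cells carrying GAL4-UAS reporter units and a receptor-GAL4 fusion for 24 h. Induced reporter RNA is amplified, fluorescently labelled and sized by capillary electrophoresis, with DMSO as baseline.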

[9] = target: Peroxisome proliferator-activated receptor gamma (Homo sapiens) (UniProt P37231); assay: ATG_PPARg_TRANS: Attagene TRANS-FACTORIAL HepG2 Assay for human Peroxisome Proliferator-activated Receptor-gamma (PPARg) (AID 2283007)
Method in brief: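 Transient transfection of HepG2 with GAL4-UAS-driven reporter units; chemical dosing 24 h; total RNA → oligo(dT) RT → PCR with reporter primers → 6-FAM primer extension → HpaI digest 2 h 37 C → capillary electrophoresis. Positive direction vs DMSO.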

[10] = target: human RAR-related Orphan Receptor beta (RORb), RORB (gene 6096) (UniProt Q92753); assay: ATG_RORb_TRANS: Attagene TRANS-FACTORIAL HepG2 Assay for human RAR-related Orphan Receptor beta (RORb) (AID 2283010)
Method in brief: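 HepG2 cells transiently transfected with GAL4-UAS reporter units expressing chimeric NR-Gal4 protein; reporter mRNA measured 24 h after dosing by RT-PCR, 6-FAM labelling and capillary electrophoresis. Gain-of-signal fitted relative to DMSO baseline.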

[11] = CCTE_Harrill_HTTr_Viability_MCF7: CCTE's 6-hour Cell Viability Assessment for the High-Throughput Transcriptomics (HTTr) Platform, in MCF-7 cells cultured in DMEM + 10% fetal bovine serum, Harrill Lab (AID 2284010; active = hit-call score of the fitted dose curve at least 0.9, where 1 is the maximum; inactive = score below 0.9)
Method in brief: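 MCF-7 cells in DMEM + 10% FBS, 384-well, exposed 6 h to an eight-point dilution series. Membrane integrity scored by high-content imaging of propidium iodide exclusion; bidirectional fit versus DMSO.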

[12] = CCTE_Harrill_HTTr_Apoptosis_MCF7: CCTE's 6-hour Apoptosis Assessment for the High-Throughput Transcriptomics (HTTr) Platform, in MCF-7 cells cultured in DMEM + 10% fetal bovine serum, Harrill Lab (AID 2284011; active = hit-call score of the fitted dose curve at least 0.9, where 1 is the maximum; inactive = score below 0.9)
Method in brief: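 Apoptosis in MCF-7 cells grown in DMEM with 10% fetal bovine serum was scored after a six hour exposure by high content imaging of caspase-3/7 activation (CellEvent Caspase 3/7 Green), with DMSO serving as negative control and baseline.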

[13] = ATG_PPRE_CIS: Attagene CIS-FACTORIAL HepG2 Assay for human Peroxisome Proliferator-activated Response Element (PPRE) (AID 2282958; active = hit-call score of the fitted dose curve at least 0.9, where 1 is the maximum; inactive = score below 0.9); details: HepG2 PPRE cis-element reporter, Attagene transcription factor profiling; actives raise or lower the signal
Method in brief: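 HepG2, transient MRTU transfection (cis promoter elements, endogenous TFs). 24 h dosing. RNA → oligo(dT) RT → PCR → 6-FAM primer extension → HpaI digest → CE. Bidirectional fit vs DMSO.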

[14] = TOX21_p53_BLA_p3_viability: Viability Assessment in the Tox21 HCT-116 p53 Agonism Beta-lactamase Assay, Phase 3 (AID 2283593);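 also: cells exposed to compound for 16 h before reading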
Method in brief: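 Cellular ATP was quantified by CellTiter-Glo luminescence, read after 30 min at room temperature. Beforehand, HCT116 cells (4000/well) received compound 5 h post-seeding, 217-fold diluted from DMSO, then incubated 16 h at 37C.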

[15] = TOX21_p53_BLA_p4_viability: Viability Assessment in the Tox21 HCT-116 p53 Agonism Beta-lactamase Assay, Phase 4 (AID 2283597);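 also: hits lower the luminescence signal meaning cytotoxicity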
Method in brief: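 Luminescent ATP readout (CellTiter-Glo, 30 min, room temperature) in the same wells as the p53 bla ratio. HCT116 cells were treated for 16 h at 37C with DMSO-dissolved compounds.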

[16] = ACEA_ER_AUC_viability: ACEA Biosciences xCELLigence Real-Time Cell Analysis on Estrogen Receptor Agonism for Viability (AID 2283782);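 also: continuous compound exposure with impedance area under curve over 80 h; hit means loss of impedance signal meaning reduced cell growth or viability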
Method in brief: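 T-47D; phenol red-free RPMI1640 + 10% CS-FBS; 8 conc., 1:4 serial, max 100 uM final, ≤0.5% DMSO; n = 2; continuous exposure; impedance monitored to 80 h post-dose; AUC vs DMSO.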

[17] = target: Nuclear receptor subfamily 4 group A member 2 (Homo sapiens) (UniProt P43354); assay: ATG_NURR1_TRANS: Attagene TRANS-FACTORIAL HepG2 Assay for human Nuclear Receptor Related Protein 1 (NURR1) (AID 2282985); details: HepG2 Attagene TRANS reporter, mRNA readout
Method in brief: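 Transient transfection of HepG2, human liver cells, with multiple GAL4-UAS reporter transcription units. Cells dosed 24 h, RNA isolated, reverse-transcribed, PCR-amplified, FAM-labelled, HpaI-digested, sized by capillary electrophoresis. DMSO served as negative control.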

[18] = TOX21_p53_BLA_p5_viability: Viability Assessment in the Tox21 HCT-116 p53 Agonism Beta-lactamase Assay, Phase 5 (AID 2283600)
Method in brief: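 Seeded cells (4000/well) settle 5 h before compound addition. Plates then incubate 16 h at 37C, receive FRET substrate for 2 h, and finally CellTiter-Glo, with luminescence measured after a 30 min room-temperature incubation.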

[19] = target: human RAR-related Orphan Receptor gamma (RORg), RORC (gene 6097) (UniProt P51449); assay: ATG_RORg_TRANS: Attagene TRANS-FACTORIAL HepG2 Assay for human RAR-related Orphan Receptor gamma (RORg) (AID 2283011)
Method in brief: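 Chimeric RORg-Gal4 transactivation in transfected HepG2; 24 h exposure; RT-PCR/capillary electrophoresis readout of reporter mRNA, DMSO baseline.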

[20] = target: human Thyroid Receptor alpha (THRa1), THRA (gene 7067) (UniProt P10827); assay: ATG_THRa1_TRANS: Attagene TRANS-FACTORIAL HepG2 Assay for human Thyroid Receptor alpha (THRa1) (AID 2283014)
Method in brief: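 Measured here is mRNA from a GAL4-UAS reporter in transfected HepG2 cells carrying a Gal4-fused receptor, 24 h post-dose. DMSO served as negative control and baseline.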

Measured: AC50

Chain of Nuclear receptor subfamily 4 group A member 2 (Homo sapiens) (P43354 whole entry, looked up, the tested form may be a part): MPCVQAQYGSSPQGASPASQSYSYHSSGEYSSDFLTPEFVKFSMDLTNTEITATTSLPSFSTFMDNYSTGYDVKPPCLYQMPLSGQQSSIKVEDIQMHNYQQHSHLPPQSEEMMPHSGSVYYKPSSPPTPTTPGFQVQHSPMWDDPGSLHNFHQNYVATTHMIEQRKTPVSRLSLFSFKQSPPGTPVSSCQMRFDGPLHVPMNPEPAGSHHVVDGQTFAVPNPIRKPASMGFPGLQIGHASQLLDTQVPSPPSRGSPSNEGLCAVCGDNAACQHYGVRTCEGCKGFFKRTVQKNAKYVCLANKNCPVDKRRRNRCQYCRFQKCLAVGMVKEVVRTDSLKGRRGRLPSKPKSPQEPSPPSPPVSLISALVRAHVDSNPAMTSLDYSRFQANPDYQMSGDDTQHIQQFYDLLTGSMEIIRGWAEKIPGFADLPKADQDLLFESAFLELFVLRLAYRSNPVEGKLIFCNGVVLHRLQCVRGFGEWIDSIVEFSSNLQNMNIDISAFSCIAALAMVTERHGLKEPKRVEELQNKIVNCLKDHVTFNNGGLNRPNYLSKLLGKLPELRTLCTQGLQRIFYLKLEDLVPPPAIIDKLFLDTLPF
Chain of human RAR-related Orphan Receptor gamma (RORg), RORC (gene 6097) (P51449 whole entry, looked up, the tested form may be a part): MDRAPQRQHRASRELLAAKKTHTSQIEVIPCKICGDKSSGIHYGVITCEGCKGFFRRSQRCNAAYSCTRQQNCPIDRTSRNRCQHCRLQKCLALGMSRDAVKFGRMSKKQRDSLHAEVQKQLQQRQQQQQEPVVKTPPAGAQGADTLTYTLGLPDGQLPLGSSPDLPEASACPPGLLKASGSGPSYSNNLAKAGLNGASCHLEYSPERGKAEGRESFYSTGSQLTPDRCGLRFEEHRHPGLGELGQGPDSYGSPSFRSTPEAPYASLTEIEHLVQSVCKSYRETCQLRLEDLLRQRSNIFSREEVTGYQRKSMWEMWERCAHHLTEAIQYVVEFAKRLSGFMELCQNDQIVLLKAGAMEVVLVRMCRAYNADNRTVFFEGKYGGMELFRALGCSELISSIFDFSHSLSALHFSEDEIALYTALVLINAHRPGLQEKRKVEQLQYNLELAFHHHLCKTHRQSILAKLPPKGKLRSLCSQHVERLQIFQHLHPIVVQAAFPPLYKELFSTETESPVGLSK
Chain of Oxysterols receptor LXR-beta (Homo sapiens) (P55055 whole entry, looked up, the tested form may be a part): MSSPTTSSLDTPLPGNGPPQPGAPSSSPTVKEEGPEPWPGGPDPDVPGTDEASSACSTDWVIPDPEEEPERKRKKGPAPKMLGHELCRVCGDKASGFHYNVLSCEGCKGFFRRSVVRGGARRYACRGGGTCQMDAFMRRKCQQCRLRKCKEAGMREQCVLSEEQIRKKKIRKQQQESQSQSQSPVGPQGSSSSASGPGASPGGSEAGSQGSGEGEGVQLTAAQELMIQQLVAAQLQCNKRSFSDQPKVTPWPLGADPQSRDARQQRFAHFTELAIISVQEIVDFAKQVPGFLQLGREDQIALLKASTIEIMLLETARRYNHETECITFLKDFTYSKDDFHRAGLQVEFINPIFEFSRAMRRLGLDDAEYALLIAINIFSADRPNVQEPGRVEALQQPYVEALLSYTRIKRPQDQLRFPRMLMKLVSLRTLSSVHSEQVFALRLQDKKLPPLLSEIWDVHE
Chain of Oxysterols receptor LXR-alpha (Homo sapiens) (Q13133 whole entry, looked up, the tested form may be a part): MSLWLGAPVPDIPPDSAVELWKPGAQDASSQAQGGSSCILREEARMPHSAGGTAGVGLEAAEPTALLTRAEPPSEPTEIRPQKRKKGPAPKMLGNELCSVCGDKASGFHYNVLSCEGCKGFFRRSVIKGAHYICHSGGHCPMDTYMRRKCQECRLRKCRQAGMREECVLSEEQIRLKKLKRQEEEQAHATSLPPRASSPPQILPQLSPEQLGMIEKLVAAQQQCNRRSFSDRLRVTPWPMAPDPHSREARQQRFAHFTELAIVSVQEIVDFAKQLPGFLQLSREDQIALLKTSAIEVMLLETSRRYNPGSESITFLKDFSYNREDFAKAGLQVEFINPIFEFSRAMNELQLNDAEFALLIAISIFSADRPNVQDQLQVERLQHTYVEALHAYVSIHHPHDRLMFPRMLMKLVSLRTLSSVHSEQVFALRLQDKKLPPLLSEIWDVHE
Chain of human Thyroid Receptor alpha (THRa1), THRA (gene 7067) (P10827 whole entry, looked up, the tested form may be a part): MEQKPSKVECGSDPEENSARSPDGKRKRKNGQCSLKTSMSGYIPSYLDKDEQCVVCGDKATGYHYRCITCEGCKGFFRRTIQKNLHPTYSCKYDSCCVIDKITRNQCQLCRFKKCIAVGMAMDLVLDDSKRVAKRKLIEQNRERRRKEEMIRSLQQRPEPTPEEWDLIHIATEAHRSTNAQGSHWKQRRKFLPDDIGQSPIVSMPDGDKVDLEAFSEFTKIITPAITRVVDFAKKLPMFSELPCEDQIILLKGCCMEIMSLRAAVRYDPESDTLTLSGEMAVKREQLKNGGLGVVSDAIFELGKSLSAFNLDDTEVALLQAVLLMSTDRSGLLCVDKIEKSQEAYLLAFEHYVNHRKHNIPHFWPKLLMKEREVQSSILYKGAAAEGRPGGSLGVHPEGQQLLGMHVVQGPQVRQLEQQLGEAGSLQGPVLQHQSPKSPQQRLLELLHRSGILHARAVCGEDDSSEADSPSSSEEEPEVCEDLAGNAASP
Chain of Nuclear receptor subfamily 1 group I member 3 (Homo sapiens) (Q14994 whole entry, looked up, the tested form may be a part): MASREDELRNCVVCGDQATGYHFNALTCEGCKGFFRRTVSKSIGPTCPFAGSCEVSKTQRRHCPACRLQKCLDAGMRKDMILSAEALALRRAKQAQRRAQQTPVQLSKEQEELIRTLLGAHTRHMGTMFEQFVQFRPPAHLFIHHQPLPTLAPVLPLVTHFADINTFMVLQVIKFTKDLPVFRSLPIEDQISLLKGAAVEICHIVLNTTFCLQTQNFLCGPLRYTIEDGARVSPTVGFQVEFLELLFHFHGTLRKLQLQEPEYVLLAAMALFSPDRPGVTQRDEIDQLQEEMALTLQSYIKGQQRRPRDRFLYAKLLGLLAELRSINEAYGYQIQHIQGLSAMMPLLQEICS
Chain of Peroxisome proliferator-activated receptor gamma (Homo sapiens) (P37231 whole entry, looked up, the tested form may be a part): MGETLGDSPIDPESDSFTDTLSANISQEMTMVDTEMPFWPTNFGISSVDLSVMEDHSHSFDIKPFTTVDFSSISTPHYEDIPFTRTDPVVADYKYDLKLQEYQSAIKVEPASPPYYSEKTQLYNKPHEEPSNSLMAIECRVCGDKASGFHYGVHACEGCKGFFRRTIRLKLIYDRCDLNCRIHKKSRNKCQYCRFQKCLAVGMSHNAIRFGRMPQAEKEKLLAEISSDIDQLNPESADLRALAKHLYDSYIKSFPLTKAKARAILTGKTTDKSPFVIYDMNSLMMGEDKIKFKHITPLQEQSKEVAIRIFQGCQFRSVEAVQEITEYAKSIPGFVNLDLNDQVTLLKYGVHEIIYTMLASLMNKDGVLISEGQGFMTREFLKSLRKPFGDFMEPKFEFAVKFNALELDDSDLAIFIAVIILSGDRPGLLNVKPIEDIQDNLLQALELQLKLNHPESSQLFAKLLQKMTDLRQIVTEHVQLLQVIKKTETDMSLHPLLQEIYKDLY
Chain of human RAR-related Orphan Receptor beta (RORb), RORB (gene 6096) (Q92753 whole entry, looked up, the tested form may be a part): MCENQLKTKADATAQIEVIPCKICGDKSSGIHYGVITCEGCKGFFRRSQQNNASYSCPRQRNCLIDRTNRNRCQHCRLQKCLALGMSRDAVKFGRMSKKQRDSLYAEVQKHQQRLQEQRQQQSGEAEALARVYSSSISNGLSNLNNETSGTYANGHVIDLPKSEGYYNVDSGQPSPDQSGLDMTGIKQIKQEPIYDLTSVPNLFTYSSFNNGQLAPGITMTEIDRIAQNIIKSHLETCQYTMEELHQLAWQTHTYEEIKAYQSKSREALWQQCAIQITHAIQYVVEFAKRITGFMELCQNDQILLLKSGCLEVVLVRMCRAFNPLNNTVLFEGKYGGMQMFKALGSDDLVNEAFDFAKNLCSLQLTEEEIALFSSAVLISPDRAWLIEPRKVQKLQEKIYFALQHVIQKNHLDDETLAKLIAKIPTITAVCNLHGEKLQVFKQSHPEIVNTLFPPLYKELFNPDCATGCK
Chain of human Peroxisome Proliferator-activated Receptor alpha (PPARa), PPARA (gene 5465) (Q07869 whole entry, looked up, the tested form may be a part): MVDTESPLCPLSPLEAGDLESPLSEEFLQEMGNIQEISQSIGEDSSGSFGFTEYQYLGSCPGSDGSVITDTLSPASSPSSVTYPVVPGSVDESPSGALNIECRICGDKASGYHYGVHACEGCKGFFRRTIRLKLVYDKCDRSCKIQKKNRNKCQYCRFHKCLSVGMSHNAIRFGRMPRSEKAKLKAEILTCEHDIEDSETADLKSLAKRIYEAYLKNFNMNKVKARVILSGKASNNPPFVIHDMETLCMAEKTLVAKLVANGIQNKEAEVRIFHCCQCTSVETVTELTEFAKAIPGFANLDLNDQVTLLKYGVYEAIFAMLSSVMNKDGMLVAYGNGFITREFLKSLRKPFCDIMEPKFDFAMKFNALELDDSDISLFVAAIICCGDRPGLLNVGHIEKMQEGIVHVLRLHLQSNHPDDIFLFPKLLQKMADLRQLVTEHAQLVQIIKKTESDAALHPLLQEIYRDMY
Chain of Retinoic acid receptor alpha (Homo sapiens) (P10276 whole entry, looked up): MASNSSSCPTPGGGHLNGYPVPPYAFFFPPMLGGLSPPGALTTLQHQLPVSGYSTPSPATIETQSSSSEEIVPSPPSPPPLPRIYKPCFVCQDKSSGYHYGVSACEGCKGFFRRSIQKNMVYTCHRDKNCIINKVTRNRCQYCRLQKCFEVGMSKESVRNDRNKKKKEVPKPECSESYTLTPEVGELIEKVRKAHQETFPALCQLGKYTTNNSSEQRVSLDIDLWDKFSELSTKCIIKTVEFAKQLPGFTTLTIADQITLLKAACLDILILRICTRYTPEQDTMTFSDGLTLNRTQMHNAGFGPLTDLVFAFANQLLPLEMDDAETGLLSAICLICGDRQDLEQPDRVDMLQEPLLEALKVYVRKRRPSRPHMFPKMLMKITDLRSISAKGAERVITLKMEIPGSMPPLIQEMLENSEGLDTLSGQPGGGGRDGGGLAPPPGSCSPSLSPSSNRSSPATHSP

COC(=O)CCSCCC(=O)OC
inactive: [1] | [2] | [3] | [4] | [5]

Cc1cccnc1
inactive: [6] | [7] | [8] | [4] | [9] | [10] | [11] | [12]

CCCOCCC
not listed: [2] | [10] | [11] | [12] | [17] | [18] | [19] | [20]
inactive: all other assays above

O=C(c1ccccc1)c1ccccc1O
active: [16] 76.9 µM
inactive: [1] | [6] | [3] | [5] | [9]

Cc1ccccc1S(N)(=O)=O
inactive: [1] | [2] | [6] | [8] | [4] | [17] | [14] | [15] | [18] | [16]

Cc1cc(-n2nc3ccc(Cl)cc3n2)c(O)c(C(C)(C)C)c1
inactive: [1] | [2] | [6] | [7] | [3] | [19]

CC(C)=CCOC(=O)c1ccccc1
inactive: [1] | [3] | [8] | [4] | [17] | [19] | [14] | [15] | [18]
active: [16] 50 µM

O=C(O)c1cc(Cl)cc(Cl)c1O
active: [9] 100 µM
not listed: [1] | [2] | [3] | [4] | [6] | [8] | [17]
inactive: all other assays above

COc1ccccc1OCC(O)CO (centres undefined)
inactive: [13] | [5] | [19] | [18] | [16]

Cc1cc(C)c(S(=O)(=O)O)cc1N=Nc1cc(S(=O)(=O)O)c2ccccc2c1O
inactive: [13] | [6] | [7] | [8] | [4] | [5] | [9] | [19] | [14] | [18] | [16]

F[B-](F)(F)F
inactive: [8] | [17] | [10] | [16]

CC=CC(=O)O
inactive: [1] | [7] | [3] | [19] | [16]

NC(=O)c1ccc([N+](=O)[O-])cc1Cl
inactive: [1] | [2] | [13] | [3] | [9] | [10] | [20] | [18]

Nc1ccc(S(=O)(=O)Nc2cnc3ccccc3n2)cc1
inactive: [8] | [17] | [9] | [20] | [18] | [16] | [11] | [12]

CC1(C)S[C@@H]2[C@H](NC(=O)[C@H](N)c3ccccc3)C(=O)N2[C@H]1C(=O)O
not listed: [1] | [2] | [6] | [11] | [12] | [16] | [20]
inactive: all other assays above
